PBM binding z-score data for 40 sequences are collected here from the supplement of paper PMC6555819.

The subject of this test is VDR:RXRa (NR concentration 270 nM, RXRa partner concentration 90 nM). Nature of the test: PBM binding z-score (relative to random genomic background probes); higher = stronger binding; sequences stand for … in GC…GCGATTGACAGCGTAGAATGAAGG
As to the method:
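Protein-binding microarray (Agilent 4x180K custom design, double-stranded 60-nt probes: 5' GC cap, 34-nt variable region, 24-nt constant primer region; full probe sequence given). Purified or IVT nuclear receptor:RXRα heterodimers (3:1 NR:RXRα, mostly 270:90 nM) or homodimers were incubated for 1 h in PBS with 2% milk and no ligand, then detected with Alexa488 antibodies. Fluorescence from o1-orientation probes (~5 replicates averaged) was converted to z-scores against 500 random hg19 background probes. Variable regions are seed direct-repeat (DR0–DR5) sites, all their single-nucleotide variants and half-site ablations.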
With AGAGCGAGGGCACGCTGAGTTGATAGCAGAGTAG, the PBM binding z-score is 1.86. On to ATCTCTACGTAAAAGTTCAGTGAATCCCGAGGAT, for which the PBM binding z-score was found to be 1.1.

Sequence CGTCAAAGTTCAACTAAGGTAGCGTAAAGCACGC had a PBM binding z-score of 4.35.

Sequence ACTCGGAGGACAAAGGTCTGAGCTACGCCAGTGA displayed a PBM binding z-score of -0.29. Then CCTACGGGGCCAAAAAGGTCATTGATGCCGATAA, with 5.88.

In turn, CTCGAATGGTCGGTTGAGGTGAGTATACGGATAA had a PBM binding z-score of -0.211. Then CCTAGCAGGCCAATCTGGGTCACACAAGGCTTGA, with 1.09; and GCTCGGAGGACAAGGTCAGAGCTTTGTCCGTAGA, with 1.34; and CCTTACGGGTCACCCCAGGTTATAGCATCGGAGT, with 4.91.

As to CAGCCTAGGTCAGGGCCCGTATAGGAGGAACGTT, the PBM binding z-score worked out at 0.0568. Then CCTTACGGGTCACTCCAGGTGATAGCATCGGAGT, with 3.34; and CAAACTAGGTCAAAGGTCAAAGTCGAGCCAACCA, with 6.72; and GGAACGAGAGCAAAGTTGATAGCATCTGTCGACG, with -0.413. Then GCTTGTAGATCAAGGATAAGAAAGACTAAGCTAA, with -0.525; and CGTCAAAGTTCAAGGTAACGTTACAGAAAGCAGC, with 3.97; and CGAACTAGGTCATTGACGGGACAGTGAATAGTAA, with 1.86. Then AGAATGAGGTTTCCAAAGATCAGGGAAACGCTTG, with -0.555; and TCTTTTAGTTGATTAGGGCAACCGAAACAGCGGA, with 0.986.

On to GCTTACGGGTCAAAGGTTATTGCATGAATAGAAT, for which the PBM binding z-score came out at 5.54. In the case of CCTAGTTGGTCAGGAGATCACACACCGGATATGA, the PBM binding z-score turned out to be 0.242.

For the sequence ACTATTAGTTGAGACGAGGGCAACCTATAGGTTG, the PBM binding z-score was 0.781. Then GCTTGTAGATCCAGGTTAAGAAAGACTAAGCTAA, with -0.307; and TCATATAGGTAAAGGTGAAAGCCGAACGATATGA, with 0.743.

Take CCTAGTCGGTCAAGGTCACACACGCTATAGGTAC: the PBM binding z-score worked out at 4.29. In the case of GCTGATAGGTCAACTGATGGTCAGCTAAAGCTCG, the PBM binding z-score worked out at 2.69. Then TCTATTAGTTGATTAGGGCAACCTAAACAGCGGA, with 0.744. On to CCGAGTAGGTTATGAGGCATTCAGGCAACGGTGA, for which the PBM binding z-score is -0.286. Then CGTCCAAGGTCAATGCTAGGTCTGTGAAAGCATT, with 3.76. Then AATACAGGGTCACTAGGACAGAGTAGGTACGAAT, with 3.97; and TTACCAAGGTGAAGGTCGTTGGTCCCTCTGTAGA, with 0.994.

On to CCCAGCAGGCCAGGGTCACTCAAGCATTTCGCTT, for which the PBM binding z-score was determined as 2.42. Then TCGAGTAGGTTAGGGGCGTTCAGAATGGCGTCGA, with 0.157; and TCTATTAGATGATTAGGGCAACCGAAACAGCGGA, with 0.44.

In turn, AGTCAAAGTTCATTTAGGTAACGTAAGATATGCT had a PBM binding z-score of 4.97. As for TCATATAGGTAATACAGGTGAAAGTTGGCATCTA, the PBM binding z-score came out at 1.46. Then ACAGACAGGTGAGTGTAGGTAACTCAGCTGGACG, with -0.371; and CCAGAAAGGTGAGAAGGTAACTCAGCCTCGATTA, with 0.43. ACAGACAGGTGAGCGAAGGTAACTCAGCTGGACG showed a PBM binding z-score of -0.641. Then AATACAGGGTCATCGTAGGCCAGGGTACGCACAG, with 5.25; and CCGAGTAGGTTATGGGGCATTAAGGCAACGGTGA, with 0.259.
